From ChEMBL document CHEMBL3433997, “St. Jude Leishmania screening dataset” (2016)

Key:
Assay type in all cases: functional
[1] = biological target: Solute carrier family 2, facilitated glucose transporter member 1 (Homo sapiens) (UniProt P11166); test: ST_JUDE_LEISH: Cytotoxicity at 2uM final concentration against transgenic Leishmania Mexicana promastigotes LmGLUT1 that are glucose transport deficient and complemented with the human glucose transporter GLUT1. Activity is measured by DNA content using SYBR green in vitro
Chain of Solute carrier family 2, facilitated glucose transporter member 1 (Homo sapiens) (P11166 whole entry): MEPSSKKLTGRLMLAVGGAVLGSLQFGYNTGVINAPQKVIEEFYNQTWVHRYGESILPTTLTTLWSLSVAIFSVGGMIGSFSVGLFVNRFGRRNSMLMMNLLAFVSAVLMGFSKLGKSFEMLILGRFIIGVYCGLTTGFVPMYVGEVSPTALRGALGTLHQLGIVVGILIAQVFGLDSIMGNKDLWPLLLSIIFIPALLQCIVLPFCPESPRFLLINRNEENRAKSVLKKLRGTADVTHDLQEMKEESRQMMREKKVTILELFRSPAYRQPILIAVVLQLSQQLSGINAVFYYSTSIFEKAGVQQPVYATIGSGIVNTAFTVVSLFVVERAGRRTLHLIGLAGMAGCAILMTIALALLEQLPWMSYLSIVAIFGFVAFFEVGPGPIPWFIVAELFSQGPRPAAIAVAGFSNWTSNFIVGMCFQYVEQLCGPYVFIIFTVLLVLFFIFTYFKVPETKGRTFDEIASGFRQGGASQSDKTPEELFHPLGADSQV

[2] = biological target: Hexose transporter 1 (Plasmodium falciparum) (UniProt O97467); test: ST_JUDE_LEISH: Cytotoxicity at 2uM final concentration against transgenic Leishmania Mexicana promastigotes LmPfHT that are glucose transport deficient and complemented with the Plasmodium falciparum hexose transporter. Activity is measured by DNA content using SYBR green in vitro
[3] = biological target: Glucose transporter (Leishmania mexicana) (UniProt O61059); test: ST_JUDE_LEISH: Cytotoxicity at 2uM final concentration against transgenic Leishmania Mexicana promastigotes LmGT2 that are glucose transport deficient and complemented with the L. Mexicana glucose transporter 2. Activity is measured by DNA content using SYBR green in vitro

**Q.** What does the source list for CCn1c(-c2nonc2N)nc2c(-c3cccc(NC(=O)Nc4ccc5c(c4)CCC5)c3)ncc(OCCCN)c21?
**A.** inhibition [1]: 2.61%; inhibition [2]: 3.19%; inhibition [3]: 2.89%

**Q.** What does the source list for c1ccc2c(c1)CN(CC1CC1)CC1(CCN(Cc3c[nH]c4cnccc34)CC1)O2?
**A.** inhibition [1]: -0.99%; inhibition [2]: 0.39%; inhibition [3]: 0.54%

**Q.** How did the inhibition [1] turn out when c1ccc2[nH]c(-c3ccc(-c4ccc(CN5CCC(N6CCCCC6)CC5)cc4)s3)nc2c1 was run?
**A.** Its inhibition is 0.72%.

**Q.** What about the inhibition [2] of the same compound?
**A.** The inhibition was -0.81%.

**Q.** What about the inhibition [3] of the same compound?
**A.** Its inhibition is -1.09%.

**Q.** What does the source list for CCCCN1CCN(CCCNc2c3ccccc3nc3ccccc23)CC1?
**A.** inhibition [1]: 68%; inhibition [2]: 80%; inhibition [3]: 55.3%

**Q.** How did the inhibition [1] turn out when CCOC(=O)N[C@@H]1CN[C@@H](C#Cc2cc3c(Nc4ccc(OCc5cccc(F)c5)c(Cl)c4)ncnc3s2)C1 was run?
**A.** Its inhibition is -1.82%.

**Q.** And the inhibition [2]?
**A.** Its inhibition is 0.54%.

**Q.** What about the inhibition [3] of the same compound?
**A.** Its inhibition is 0.09%.

**Q.** What does the source list for O=C(Nc1ccc(C(F)(F)F)cc1)NC1CCN(c2ccnc3cc(Cl)ccc23)C1 (stereo unspecified)?
**A.** inhibition [1]: 3.59%; inhibition [2]: 3.27%; inhibition [3]: 0.73%

**Q.** Which results are given for c1cc(CN2CCN(c3ccncc3)CC2)cc(-c2ccc(-c3nc4ccccc4[nH]3)cc2)c1?
**A.** inhibition [1]: 8.29%; inhibition [2]: 5.17%; inhibition [3]: 2.65%

**Q.** How did the inhibition [1] turn out when CC(C)(C)NCc1cc(Nc2ccnc3cc(Cl)ccc23)ccc1F was run?
**A.** Its inhibition is 7.77%.

**Q.** What about the inhibition [2] of the same compound?
**A.** The inhibition was 8.36%.

**Q.** And the inhibition [3]?
**A.** The inhibition was 9.71%.

**Q.** How did the inhibition [1] turn out when O=C(Nc1ccc(N2CCNCC2)nc1)c1oc(-c2ccccc2)nc1C(F)(F)F was run?
**A.** Its inhibition is 2.9%.

**Q.** And the inhibition [2]?
**A.** Its inhibition is 3.6%.

**Q.** And the inhibition [3]?
**A.** Its inhibition is 0.32%.

**Q.** For CC(C)(CNC(=O)C1CCN(CCOCc2ccccc2)CC1)c1nc(-c2ccc(Cl)c(O)c2)c(-c2ccncc2)[nH]1, which inhibition [1] is on record?
**A.** The inhibition was 1.22%.

**Q.** And the inhibition [2]?
**A.** The inhibition was 0.65%.

**Q.** And the inhibition [3]?
**A.** Its inhibition is 2.74%.

**Q.** With CN(Cc1cccc(O)c1)C1CCN(c2cc(NC(=O)c3cccc(F)c3)ccn2)CC1 as the compound, how does the inhibition [1] read?
**A.** The inhibition was 0.01%.

**Q.** And the inhibition [2]?
**A.** Its inhibition is 1.18%.

**Q.** And the inhibition [3]?
**A.** The inhibition was 1.33%.

**Q.** How did the inhibition [1] turn out when CCc1cc2c(cc1OCCN(C)C)N(C(=O)Nc1ccc(-c3ccncc3)c(Cl)c1)CC2 was run?
**A.** Its inhibition is 6.82%.

**Q.** What about the inhibition [2] of the same compound?
**A.** The inhibition was 6.4%.

**Q.** And the inhibition [3]?
**A.** The inhibition was 3.08%.
